Values joined by “and” are separate entries in the source; they are usually repeats but may differ in a detail not shown here. Identical values can stand only once. Hit rate of the full screen: of about 580,000 compounds, about 6,100 (1.1%) were called active. Another 15% or so got no clear call; they are omitted. The full list was thinned out, with actives kept by preference. A number with no mark means an inactive call. Calls come from the whole dose curve; as a rule, active = well fitted inhibition curve with a large enough effect; inconclusive = small, poorly fitted or top-dose-only effect, or another doubt; inactive = no such curve, though single readings can be large or run the other way.
Molecular target: Polyunsaturated fatty acid lipoxygenase ALOX12 (Homo sapiens) (UniProt P18054)
Test: Primary qHTS assay for inhibitors of human arachidonate 12S-lipoxygenase (ALOX12): Round 2
Details: purified 12hLO, xylenol orange hydroperoxide absorbance; series mostly up to 108 µM; activity change, negative = inhibition: at the top concentration
Method in brief: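 Purified human 12hLO at 150 nM in 25 mM Hepes, 0.01% Triton X-100, pH 7.0, preincubated 15 min at room temperature with compound. Reaction started with 40 uM arachidonic acid, 30 min at room temperature. Hydroperoxide measured by Fe-xylenol orange, 573/405 nm absorbance ratio.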
% is set by controls: 0 for no effect and ±100 for the full control effect; potency is the fitted concentration of half-maximal effect.

Polyunsaturated fatty acid lipoxygenase ALOX12 (Homo sapiens), sequence (P18054 whole entry, looked up): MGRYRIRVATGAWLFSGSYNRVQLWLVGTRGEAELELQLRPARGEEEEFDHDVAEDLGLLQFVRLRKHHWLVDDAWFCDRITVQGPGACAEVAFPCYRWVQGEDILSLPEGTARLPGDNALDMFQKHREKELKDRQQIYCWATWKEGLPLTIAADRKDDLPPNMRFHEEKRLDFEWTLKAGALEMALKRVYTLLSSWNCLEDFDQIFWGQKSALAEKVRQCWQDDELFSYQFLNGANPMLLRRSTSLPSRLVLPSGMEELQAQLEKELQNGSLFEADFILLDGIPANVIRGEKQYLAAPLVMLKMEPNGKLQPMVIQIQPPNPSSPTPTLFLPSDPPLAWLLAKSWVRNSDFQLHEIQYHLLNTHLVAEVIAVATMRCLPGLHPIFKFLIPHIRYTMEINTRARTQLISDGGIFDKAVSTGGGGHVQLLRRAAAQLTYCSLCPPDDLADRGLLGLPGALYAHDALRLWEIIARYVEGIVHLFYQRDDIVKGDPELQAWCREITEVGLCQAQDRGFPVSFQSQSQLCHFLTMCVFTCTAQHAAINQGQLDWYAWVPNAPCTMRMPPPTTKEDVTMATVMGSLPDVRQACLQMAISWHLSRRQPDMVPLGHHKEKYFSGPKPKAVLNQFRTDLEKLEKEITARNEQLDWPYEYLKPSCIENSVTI

SMILES | activity change, negative = inhibition | Potency
CSCC[C@@H](NC(=O)C(c1ccccc1)c1ccccc1)C(=O)O | -10.3% | 
CCC(=O)Nc1ccccc1-c1nc2ccccc2n(CC(=O)Nc2ccc(NC(C)=O)cc2)c1=O | -26.1% | 
COCCN1C(=O)C(=O)/C(=C(/O)c2ccc(S(=O)(=O)N3CCOCC3)cc2)C1c1ccc(OC)c(OC)c1 (stereo not given) | -19.4% | 
CCOC(=O)c1ccc(Nc2c(C(=O)OCC)cnc3ccc(OCC)cc23)cc1 | -26.7% | 
CC1(c2ccccc2)N(Cc2ccccc2F)C(=O)OC12CCN(Cc1c[nH]c3ccccc13)CC2 (stereo not given) |  | 28.2 µM (active)
CC(C)OCC(O)Cn1c(NCc2ccccc2)nc2c1c(=O)[nH]c(=O)n2C (stereo not given) | -13.5% | 
C/C(=N\NC(=O)Cc1ccccc1[N+](=O)[O-])c1cccnc1 | 434% | 
N#Cc1cc(NCC(=O)N2CCNC2=O)ccc1Cl | 14.5% | 
COc1ccc(-n2c(-c3ccc(OC)c(OC)c3)n[nH]c2=S)cc1 |  | 17.8 µM (active)
CC1(C)Cc2ccccc2-c2nnc(-c3cccc(O)c3)n21 | 0% | 
CCC(CC)C(=O)Nc1sc(Nc2ccc(C)cc2)nc1C(N)=O | 56.5% | 
NCC(=O)N1CCCC2(Cc3ccccc3CN2C(=O)c2cccc(Cl)c2)C1 (stereo not given) | 42.1% | 
Clc1cccc(CN2CCN(Cc3nnsc3Cl)CC2)c1 | 22.4% | 
O=C(CSc1nncn1-c1ccccc1F)Nc1ccccc1C(=O)Nc1ccccc1 | 14% | 
Cc1cccc(CN2CCN(C3CN(Cc4cn(Cc5ccccc5F)nn4)S(=O)(=O)C3)CC2)c1 (stereo not given) | 7.61% | 
CCOC(=O)/C=C/c1ccc(C(F)(F)F)cc1S(=O)(=O)NC(C)(C)C | -28.5% | 
COc1ccc(NC(C)=O)cc1NC(=O)c1nc(-c2ccccc2)oc1C | -6.87% | 
CCNc1nc(C(F)(F)F)c(C(=O)OCC)s1 | 40.4% | 
CC(=O)N1CCC(C(=O)N(C)CC(=O)Nc2ccccc2C(F)(F)F)CC1 | -4.93% | 
CCOC(=O)c1sc(NC(=O)CSc2nc(C)cc(C(F)(F)F)n2)c(C#N)c1C |  | 20 µM (active)
COc1ccccc1-c1cnc(Nc2ccncc2)c2c1CCO2 | 13.2% [at 176 µM] | 
O=C(c1ccc2ncccc2c1)N1CCC2(CC1)NCCc1c2[nH]c2ccccc12 | 30.9% | 
O=C(Nc1ccnc(Cl)c1)C1CC2CCC1C2 (stereo not given) | -11.1% | 
C/C(=N\NC(N)=S)c1cc(C(C)(C)C)cc2c1CCC2(C)C |  | 31.6 µM (active)
Cc1ccc(C)c(NC(=S)NNC=O)c1 | 36.4% | 

SMILES | activity change, negative = inhibition | Potency
O=C(CSc1nnc(Cc2ccccc2)n1-n1cccc1)Nc1ccccc1 | -10.4% | 
O=C(CSc1nnc(-c2ccccc2)c2ccccc12)c1ccc2c(c1)OCCCO2 |  | 44.7 µM (active)
COC(=O)C1=C(C)N(Cc2ccccc2C(F)(F)F)C(=NCC2CC2)NC1c1cccc(Cl)c1 (stereo not given) | -22% | 
CC(C)CCN1CC2(CCCN(C(=O)c3ccn(C)c(=O)c3)C2)CCC1=O (stereo not given) | -3.41% | 
Cc1noc(/C=C/c2ccco2)c1S(=O)(=O)N1CCC(C(=O)N2CCc3ccccc32)CC1 |  | 14.1 µM (active)
O=C(Cn1nc2c(cc1=O)CCCCC2)Nc1nc(-c2ccncc2)cs1 | 44% | 
CCCc1nc2c(-c3ccc(Cl)cc3)c(C)[nH]n2c(=O)c1Cl | -11.8% | 
CC(C)CNc1nc(-c2ccc3c(c2)CCCN3S(C)(=O)=O)cs1 |  | 14.1 µM (active)
CCc1ccccc1NC(=O)CSc1nc2c(=O)[nH]cnc2n1CC | -4.33% | 
COc1cc(/C=C/c2ccc(/C=C/c3cc(OC)c(OC)c(OC)c3)cc2)cc(OC)c1OC | 6.7% | 
COc1ccc(C(=O)N(Cc2ccccc2)c2ccc(C)cc2)cc1S(=O)(=O)N1CCOCC1 | 1.7% | 
CCCCc1ccc(NC(=O)c2cc3c(s2)CCCC3)cc1 | -29.7% | 
C=CCNC(=O)COc1coc(CN2CCN(Cc3ccccc3)CC2)cc1=O | 30.2% | 
Cc1cccc(CN2CCN(C3CN(Cc4cn(Cc5cc(C)cc(C)c5)nn4)S(=O)(=O)C3)CC2)c1 (stereo not given) | -26.8% | 
CC1=C(C(=O)OC(C)C)C(c2ccncc2)c2c(nc(SCc3ccccc3)[nH]c2=O)N1 (stereo not given) | 3.3% | 
COc1ccc(OC)c(NC(=O)c2nc3ccccc3nc2N2CCCC2)c1 | 4.4% | 
CCCn1c(-n2nc(C)cc2C)nc2c1c(=O)n(CCN1CCCCC1)c(=O)n2C | -4.67% | 
O=C(COc1ccc2ccccc2c1)Nc1nc2n(n1)C(c1ccc(Cl)cc1)CC(=O)N2 (stereo not given) | -2.54% | 
FC(F)(F)c1cccc(N/N=C/c2ccccc2)c1 |  | 3.55 µM (active)
COc1ccc(C)cc1CN(C)C(=O)CCn1ccc2ccccc21 | -19.6% | 
O=C(c1ccc(F)cc1)N1CCCC(c2nn(-c3cccc(Cl)c3)c(=O)[nH]2)C1 (stereo not given) | 5.72% | 
CC(=O)Nc1ccc2c3c(ccc([N+](=O)[O-])c13)CC2 | -4.52% | 
Cc1cccc(NC(=O)CN2CC3CC(C2)[C@H]2CCCC(=O)N2C3)c1 (stereo not given in full) | 15.5% | 
CC(Sc1ccc2c(c1)OCCCO2)C(=O)O (stereo not given) | -2.01% | 
Cc1ccccc1Nc1scc(-c2ccc(Br)cc2)[n+]1-c1ccccc1C | -14% | 

SMILES | activity change, negative = inhibition | Potency
COc1ccc(NC(=O)[C@@H]2C[C@@H](c3cccc(C(F)(F)F)c3)N(Cc3cnn(C)c3)C2)cn1 | 0.79% | 
Cc1c(CCC(=O)NCc2ccc3c(c2)OCO3)c(=O)oc2cc(O)ccc12 | 21.8% | 
COC(=O)Cc1cc(=O)n(-c2nc3ccccc3s2)[nH]1 |  | 6.31 µM (active)
COc1ccc(C(=O)NCc2ccc(C)cc2)cc1S(=O)(=O)N1CCCC1 | 30.3% | 
O=C(CN1CCN(C/C=C/c2ccccc2)CC1)Nc1ccc(F)cc1F | 3.73% | 
C=CCSc1nc2c(c(=O)[nH]c(=O)n2C)n1CCCCC | -30.9% | 
O=C(O)c1ccc(Nc2nc(-c3ccc4ccccc4c3)cs2)cc1O |  | 31.6 µM (active)
CC(C)c1ccc(Nc2nnc(SCC(=O)c3nnc(-c4ccccc4)o3)s2)cc1 |  | 39.8 µM (active)
CCN(CC)C(=O)[C@@H]1CCC[C@@H](NS(C)(=O)=O)CN(C)C(=O)C1 | -7.85% [at 176 µM] | 
Cc1ccc(/C=C/C(=O)c2cc3ccccc3o2)s1 | -33.4% | 
C/C(=N/NC(=S)NCc1ccccc1)c1cccc(C(F)(F)F)c1 |  | 12.6 µM (active)
O=C(COC(=O)c1cccc(NS(=O)(=O)c2ccccc2)c1)NCc1cccs1 | 1.83% | 
O=C(Nc1ccc(Cl)nc1)c1ccc2cc[nH]c2n1 | 5.64% [at 12.5 µM] and 1.76% [at 12.5 µM] | 
O=C(NCC1(COc2ccc(C(F)(F)F)cn2)C[C@@H](O)[C@@H](O)C1)c1ccc(F)cc1 (stereo not given in full) | 131% | 
CCCC1CCC(c2ccc(-c3ccc4c(n3)CCC(CCC)C4)cc2)CC1 (stereo not given) | -17.4% | 
CCOc1ccc(C(=O)Nc2ncc(C)s2)cc1OC | -2.76% | 
COc1ccc(OC)c(NC(=O)/C=C/c2ccc(C)o2)c1 | -4.21% | 
CCCCS(=O)(=O)CCCCCO | 25.2% | 
Cc1cc(C)cc(S(=O)(=O)n2cc3c(=O)n(C)c(=O)n(C)c3n2)c1 | 17.8% | 
CCOC(=O)c1c(S(=O)(=O)N2CCCC(C(=O)NCc3cccc(C)c3)C2)c(C)n(C)c1C (stereo not given) | -21.3% | 
CCCCCCN1CCN(C2CN(Cc3cn(Cc4ccc(F)cc4)nn3)S(=O)(=O)C2)CC1 (stereo not given) | -57.1% | 
COc1ccccc1-c1cc(NCc2cccs2)ncn1 | -0.248% | 
COc1ccc(-c2c(C)c3ccc(O)c(CN4CCCC4)c3oc2=O)cc1OC | -10.4% | 
Cc1ccc(CS(=O)Cc2ccc(Cl)cc2)cc1 (stereo not given) | -10.9% | 
O=C(NCc1ccccc1)c1cc(-c2cccc(Cl)c2)on1 | -22% | 

SMILES | activity change, negative = inhibition | Potency
CCCC(=O)C1C(=O)CC(c2ccc(OC)c(OC)c2)CC1=O (stereo not given) | 46.2% | 
CCCNC(=O)CC1COCCN1C(=O)CCc1c(C)nc(=O)[nH]c1C (stereo not given) | 4.55% | 
NC(=O)CN1C(=O)C(O)(CC(=O)c2ccc3c(c2)OCO3)c2ccccc21 (stereo not given) | -0.761% | 
Cn1c(-c2sccc2OCc2cccc(C(F)(F)F)c2)n[nH]c1=S |  | 28.2 µM (active)
COc1ccc(C(=O)NC(=S)NNC(=O)CCc2ccccc2)cc1 |  | 12.6 µM (active)
CCCCCCC(C)NC(=O)COC(=O)c1n[nH]c(=O)c2ccccc12 (stereo not given) | -13.7% | 
COC(=O)c1ccc(/C=C2\Oc3cc(OS(C)(=O)=O)cc(C)c3C2=O)cc1 | -17.5% | 
COc1cc(C(=S)NCc2ccccc2)cc(Br)c1O |  | 39.8 µM (active)
CN(Cc1ccccc1N1CCCC1)C(=O)c1ccc(S(=O)(=O)N2CCOCC2)cc1 | 7.09% | 
CC(C)Oc1c(Br)cc(Br)cc1/C=N/NC(N)=S |  | 35.5 µM (active)
COc1ccc(C2CC(=O)c3cnc4c(c3C2)c(=O)[nH]c(=O)n4CCC(C)C)cc1 (stereo not given) | -3.93% | 
O=C(CCN1CCN(C/C=C/c2ccccc2)CC1)Nc1cccc(F)c1 | -2.51% | 
CC(=O)c1ccc(NC(=O)[C@@]2(CC(=O)O)CC(c3ccc(Br)cc3)=NO2)cc1 |  | 44.7 µM (active)
O=C1CCN(C(=O)C2CCN(C(=O)C3COc4ccccc4O3)CC2)CCCCCCN1 (stereo not given) | 54.9% | 
Cc1cccnc1C(NC(=O)C1CCN(Cc2ccc(Cl)c(Cl)c2)CC1)c1ccc(Cl)cc1 (stereo not given) | -10.3% | 
CN(C)CCNC(=O)CC1CCN(C(=O)c2nnc(C(=O)Nc3cccc(Cl)c3)s2)CC1 | 53.9% | 
COc1ccccc1NS(=O)(=O)c1ccc2oc(SCCOc3ccccc3F)nc2c1 | -14% | 
CN(C(=O)CN1CCN(c2cc(-c3ccc(OCc4ccccc4)cc3)ncn2)CC1)c1ccccc1 |  | 10 µM (active)
COc1ccc(C2C(=O)N(C3CCCCCC3)CC(=O)N2CCc2ccc(Cl)cc2)cc1OC (stereo not given) | -25.5% | 
COc1ccc(OC(=O)CCc2ccc3c(c2)OCCO3)cc1 | -53.4% | 
Cc1cccc(NC(=O)c2cccc(C(=O)Nc3cccc(C)c3C)n2)c1C |  | 3.16 µM (active)
O=C(NC(=S)Nc1ccccc1C(=O)O)c1ccc(-c2ccc(Br)cc2)o1 |  | 10 µM (active)
CN(c1ccccc1)c1cc(=O)c2ccnc(Nc3cccc([S+](C)(=O)[O-])c3)c2o1 |  | 56.2 µM (active)
CC1(C)CC(=O)C2=C(C1)OC(N)=C(C#N)C2c1cccnc1 (stereo not given) | -14.4% | 
C#CCNC(=O)CC[C@@H]1CNC(=O)[C@@H]2C[C@H](NC(=O)Nc3cccc(Cl)c3)CN12 | -15.5% [at 176 µM] | 

From PubChem BioAssay AID1671190 (National Center for Advancing Translational Sciences (NCATS), 2021)
